Laboratory results from the supplement of paper PMC6555819.

What follows are sequences tested on VDR:RXRa (NR concentration 270 nM, RXRa partner concentration 90 nM) (assay: PBM binding z-score (relative to random genomic background probes); higher = stronger binding; sequences stand for … in GC…GCGATTGACAGCGTAGAATGAAGG).
Procedure: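 Protein-binding microarray (Agilent 4x180K custom design, double-stranded 60-nt probes: 5' GC cap, 34-nt variable region, 24-nt constant primer region; full probe sequence given). Purified or IVT nuclear receptor:RXRα heterodimers (3:1 NR:RXRα, mostly 270:90 nM) or homodimers were incubated for 1 h in PBS with 2% milk and no ligand, then detected with Alexa488 antibodies. Fluorescence from o1-orientation probes (~5 replicates averaged) was converted to z-scores against 500 random hg19 background probes. Variable regions are seed direct-repeat (DR0–DR5) sites, all their single-nucleotide variants and half-site ablations.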

**Q.** AATAGAGGGTCACTAGGCCAGAGTAGGTACGAAT was tested. Which PBM binding z-score did it give?
**A.** 2.75

**Q.** How did the PBM binding z-score turn out when CCTGCTAGGTCATCGTCAGCTAATCTACAGTATG was run?
**A.** 1.87

**Q.** With TCTCGGAGGACACGAAGGTCAGTGCTTTCCAGAG as the sequence, how does the PBM binding z-score read?
**A.** 2.08

**Q.** For CATACAGGGTCAGCTAGGCGAGAGTAGGGACGGC, which PBM binding z-score is on record?
**A.** 2.57

**Q.** How did the PBM binding z-score turn out when TCACCAAGGTGAAAGGTCGTTGATGCACGCCTTG was run?
**A.** 3.17

**Q.** For CCTCGGAGGACAGACGGTCAGAGCTGTCCGCTTT, which PBM binding z-score is on record?
**A.** -0.53

**Q.** Which PBM binding z-score does the source give for TAGCCTAGGTCATGCGGGCAAGTATAGTGTCGGC here?
**A.** 2.21

**Q.** AGTCAATGTTCACTAGGTAACGTAAGATTCAGCT was tested. Which PBM binding z-score did it give?
**A.** -0.0351

**Q.** CCTAGCAGGCCATTCTGGGTCACTCAAGGCTTGA was tested. Which PBM binding z-score did it give?
**A.** 1.04

**Q.** With GCGACTGGGGCATCAGCAGGTTACTATAACTTAA as the sequence, how does the PBM binding z-score read?
**A.** 0.0645

**Q.** Which PBM binding z-score does the source give for CGACCGAGGGCATGAGTTGATAGCAAATGCCGAT here?
**A.** 1.3

**Q.** With TCATATAGGTAAAATGTGAAAGTCGGTGTGGTAA as the sequence, how does the PBM binding z-score read?
**A.** 0.774

**Q.** How did the PBM binding z-score turn out when CAAACTAGGTCAAGAGGTTAAAGTCCGCTTCCCG was run?
**A.** 4.18

**Q.** Which PBM binding z-score does the source give for CCTACTGGGCCATTCAGAGGTCATAGATCATATG here?
**A.** 3.64

**Q.** How did the PBM binding z-score turn out when CGAACTAGGTCATAGACAGGACAGTGAATAGTAA was run?
**A.** 1.78

**Q.** With CCTCGGAGGACAACAGGAGGGCAGAGCTGCCAGA as the sequence, how does the PBM binding z-score read?
**A.** -0.641

**Q.** With CCTAGTTGGTCAGAAGGTCACACACCGGATATGA as the sequence, how does the PBM binding z-score read?
**A.** 3.5

**Q.** For TCTTGTAGATCAAAGGTTAAGATAGCCGAAGCCT, which PBM binding z-score is on record?
**A.** 1.49

**Q.** How did the PBM binding z-score turn out when TGAATGAGGTTATAAGATCAGTGAACGTTGCAAA was run?
**A.** 1.14

**Q.** CCTACTTGGCCAAGGTCATTGATCAGTCAAAGCA was tested. Which PBM binding z-score did it give?
**A.** 3.78

**Q.** With AGAATGTGGTTATACGTAGATCAGGGAAGAAAGT as the sequence, how does the PBM binding z-score read?
**A.** 0.0519

**Q.** How did the PBM binding z-score turn out when CTCGAAAGGTCGGTTGAGGTGCGTATACGGATAA was run?
**A.** 2.09

**Q.** CCCAGCAGGCCAGGGTCACTCAAGCATTTCGCTT was tested. Which PBM binding z-score did it give?
**A.** 2.42

**Q.** How did the PBM binding z-score turn out when GGAACCAGGGCAAAGTTGATAGCATCTGTCGACG was run?
**A.** 0.607

**Q.** Which PBM binding z-score does the source give for CCTTACGGGTCACTGACAGGGTATAGCATTTGGA here?
**A.** 3.15

**Q.** Which PBM binding z-score does the source give for TGAATGAGGTTAAAGTTCAGGGAACGTGGCGTCG here?
**A.** 4.37

**Q.** CATACAGGGTCAGCTAGGCCCGAGTAGGGACGGC was tested. Which PBM binding z-score did it give?
**A.** 2.63

**Q.** CCTACTGGGCCAAAGGTCGTTGATTCCAATGCTC was tested. Which PBM binding z-score did it give?
**A.** 2.05

**Q.** Which PBM binding z-score does the source give for CCTAGTTGGTCAATGTCACACACGCTATAGGTAC here?
**A.** 0.974

**Q.** Which PBM binding z-score does the source give for CACGAAAGGTCGTGCTCAGGTGAGTATACCAAAC here?
**A.** 3.51

**Q.** With CAAACTAGGTTACAGAGGTCAAAGTCCGTGCGTA as the sequence, how does the PBM binding z-score read?
**A.** 7.06

**Q.** How did the PBM binding z-score turn out when CAAACTAGATCACCGGAAGGTCAAAGTCCGCATG was run?
**A.** 3.03

**Q.** For TCTGCTAGGTCAACGATGGGCAGCTAATCTGCTA, which PBM binding z-score is on record?
**A.** 0.993

**Q.** For CCTACTGGGCCATTCAGAGGCCATTGATCATATG, which PBM binding z-score is on record?
**A.** -0.232

**Q.** With ATCGAAAGGTCGACGAGGTGTGTATACACCGTTT as the sequence, how does the PBM binding z-score read?
**A.** 3.81

**Q.** Which PBM binding z-score does the source give for CTACCCAGGTGAACAAGGTCGTTGATTACTATTC here?
**A.** 5.31

**Q.** With ATCGAAAGGTCGAGGGTGAGTATACCCACCCGAA as the sequence, how does the PBM binding z-score read?
**A.** 2.68

**Q.** With CCTACTGGGCCACGAAAGGTCATTGCTTCAGTGA as the sequence, how does the PBM binding z-score read?
**A.** 4.23

**Q.** For ACAGACAGGTGAGTGAAGGTGACTCAGCTGGACG, which PBM binding z-score is on record?
**A.** -0.119

**Q.** ATCGACAGGTCGAAGGTGAGTATACCCACCCGAA was tested. Which PBM binding z-score did it give?
**A.** 0.627
